Reference: PubChem BioAssay (NCI)
This is part of a sample that, as a whole, favours compounds with a hit. Of some 83,000 tested, about 20% had one in any assay.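 96-well plates, one dose, 48 hours. Percent growth reported; active if below 10.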 Activity calls are given as the source filed them.

Legend:
Test in all cases: NCI-60 one-dose screen, 48 h (100 = growth as untreated, 0 = no growth, -100 = all killed)
Details in all cases: 10 µM unless noted
NCI-H23 lung = test system: NCI-H23 lung
NCI-H226 lung = test system: NCI-H226 lung
NCI-H322M lung = test system: NCI-H322M lung
HOP-62 NSCLC = test system: HOP-62 NSCLC
NCI-H460 lung = test system: NCI-H460 lung
HOP-92 NSCLC = test system: HOP-92 NSCLC
NCI-H522 lung = test system: NCI-H522 lung
A549/ATCC NSCLC = test system: A549/ATCC NSCLC
COLO 205 colon = test system: COLO 205 colon
786-0 renal = test system: 786-0 renal

Measured: growth

C=CCn1cc(-c2nc3ccccc3s2)c2cc(-c3ccc4c5c(cccc35)C(=O)N(CCN3CCNCC3)C4=O)ccc21
inactive: NCI-H23 lung 86.3% | NCI-H226 lung 63.9% | NCI-H322M lung 97.5% | HOP-62 NSCLC 82.7% | NCI-H460 lung 89% | HOP-92 NSCLC 72.1% | NCI-H522 lung 92.4% | A549/ATCC NSCLC 85% | COLO 205 colon 107%

C=C1C(=O)O[C@H]2[C@H]1CC/C(Cn1cc(CNC(=O)c3cc4ccccc4[nH]3)nn1)=C\CC[C@@]1(C)O[C@@H]21
active: NCI-H522 lung -65% | COLO 205 colon -34.4%
inactive: NCI-H23 lung 84.1% | NCI-H226 lung 101% | NCI-H322M lung 94.7% | HOP-62 NSCLC 101% | NCI-H460 lung 101% | HOP-92 NSCLC 32.2% | 786-0 renal 66.1%

Cc1ccc(S(=O)(=O)NCCNc2nccc(-c3c(-c4ccc(O)cc4)nc4sccn34)n2)cc1
inactive: NCI-H23 lung 95.1% | NCI-H226 lung 98.8% | NCI-H322M lung 110% | HOP-62 NSCLC 113% | NCI-H460 lung 106% | HOP-92 NSCLC 101% | NCI-H522 lung 84% | 786-0 renal 97.3% | COLO 205 colon 104%

S=c1[nH]nc(-c2cc3ccc2CCc2ccc(cc2)CC3)n1C1CC1
inactive: NCI-H23 lung 97.8% | NCI-H226 lung 108% | NCI-H322M lung 105% | HOP-62 NSCLC 104% | NCI-H460 lung 103% | HOP-92 NSCLC 96.1% | NCI-H522 lung 89.6% | A549/ATCC NSCLC 108% | COLO 205 colon 113%

CC(C)(C)n1cc(-c2ccnc(NCCCNS(=O)(=O)c3ccccc3)c2)c(-c2cccc(O)c2)n1
inactive: NCI-H23 lung 72.8% | NCI-H226 lung 53.4% | NCI-H322M lung 59.1% | HOP-62 NSCLC 66.1% | NCI-H460 lung 19.1% | HOP-92 NSCLC 77.7% | NCI-H522 lung 45% | 786-0 renal 25.8% | COLO 205 colon 14.7%

COc1ccc(S(=O)(=O)n2ccc(-c3ccc4c(c3)CCC(C)(C)O4)n2)cc1OC
inactive: NCI-H23 lung 56.1% | NCI-H226 lung 59% | NCI-H322M lung 89.5% | HOP-62 NSCLC 112% | NCI-H460 lung 69.6% | HOP-92 NSCLC 58.3% | NCI-H522 lung 65.8% | 786-0 renal 79.4% | COLO 205 colon 87.1%

O=C(Nc1ccncc1)C(=O)c1cn(S(=O)(=O)c2ccccc2F)c2ccccc12
active: NCI-H522 lung -24.6%
inactive: NCI-H23 lung 25.9% | NCI-H226 lung 56.8% | NCI-H322M lung 97.2% | HOP-62 NSCLC 38.4% | NCI-H460 lung 75.8% | HOP-92 NSCLC 24.6% | 786-0 renal 36.9% | COLO 205 colon 103%

O=C(c1ccccc1)C1OC1c1ccc([N+](=O)[O-])cc1 (stereo unspecified)
inactive: NCI-H23 lung 48.1% | NCI-H226 lung 67.7% | NCI-H322M lung 106% | HOP-62 NSCLC 86.4% | NCI-H460 lung 84% | HOP-92 NSCLC 61.5% | NCI-H522 lung 31.4% | 786-0 renal 83.3% | COLO 205 colon 112%

CCO/C=N/C1=C(C#N)C(c2ccc(Cl)cc2)c2c(c3ccc(C)cc3[nH]c2=O)O1 (stereo unspecified)
inactive: NCI-H23 lung 85.4% | NCI-H226 lung 78.9% | NCI-H322M lung 88% | HOP-62 NSCLC 70.7% | NCI-H460 lung 95% | HOP-92 NSCLC 50.7% | NCI-H522 lung 74.2% | A549/ATCC NSCLC 90.2% | COLO 205 colon 96.1%

O=C(O)/C=C/C(=O)c1ccc(Cl)cc1
inactive: NCI-H23 lung 116% | NCI-H226 lung 113% | NCI-H322M lung 104% | HOP-62 NSCLC 112% | NCI-H460 lung 112% | HOP-92 NSCLC 119% | NCI-H522 lung 80.4% | 786-0 renal 105% | COLO 205 colon 120%

COc1ccc(N=Cc2c(O)ccc3c2oc2cc(Cl)c(O)c(Cl)c23)cc1
inactive: NCI-H23 lung 93.7% | NCI-H226 lung 101% | NCI-H322M lung 122% | HOP-62 NSCLC 95% | NCI-H460 lung 99.8% | HOP-92 NSCLC 88.8% | NCI-H522 lung 68.1% | 786-0 renal 88.8% | COLO 205 colon 131%

O=C(NNC(=O)N1c2ccccc2C=Cc2ccccc21)c1ccccc1
inactive: NCI-H23 lung 101% | NCI-H226 lung 113% | NCI-H322M lung 107% | HOP-62 NSCLC 114% | NCI-H460 lung 106% | HOP-92 NSCLC 103% | NCI-H522 lung 94% | 786-0 renal 103% | COLO 205 colon 112%

CCCCCCCCCCCCCCCCCCNC(=O)[C@H]1CSC(c2ccc(OC)cc2O)N1 (stereo partly specified)
inactive: NCI-H23 lung 83.3% | NCI-H226 lung 90.4% | NCI-H322M lung 67.5% | HOP-62 NSCLC 63.9% | NCI-H460 lung 13.4% | HOP-92 NSCLC 66% | NCI-H522 lung 65.8% | 786-0 renal 82.2% | COLO 205 colon 97.1%

NC(N)=Nc1nc2ccccc2o1
active: HOP-92 NSCLC -9.02%
inactive: NCI-H23 lung 108% | NCI-H226 lung 107% | NCI-H322M lung 106% | HOP-62 NSCLC 88.4% | NCI-H460 lung 99.8% | NCI-H522 lung 107% | 786-0 renal 109% | COLO 205 colon 138%

COc1ccc(/C=C\c2cc(OC)c(OC)c(OC)c2)cc1OC(=O)c1cccc(Cn2cc(CCOC(=O)c3cccc(Cn4nnc5c4C(=O)c4ccccc4C5=O)c3)nn2)c1
active: NCI-H460 lung 5.39% | NCI-H522 lung 6.06% | COLO 205 colon -25.2%
inactive: NCI-H23 lung 33.1% | NCI-H226 lung 58.4% | NCI-H322M lung 50.5% | HOP-62 NSCLC 14.9% | HOP-92 NSCLC 52.6% | A549/ATCC NSCLC 17.3%

CCN(CC)CCOC(=O)C(c1ccccc1)(c1ccccc1)C(C)C
inactive: NCI-H23 lung 90.2% | NCI-H226 lung 92.9% | NCI-H322M lung 82.3% | HOP-62 NSCLC 83.2% | NCI-H460 lung 92% | HOP-92 NSCLC 77.7% | NCI-H522 lung 86.6% | A549/ATCC NSCLC 80% | COLO 205 colon 66.3%

C/C=C(\C)C(C(=O)NC1CCCCC1)N(C(=O)C1CCc2cc(F)ccc2O1)c1ccc(Cl)cc1 (stereo unspecified)
inactive: NCI-H23 lung 103% | NCI-H226 lung 93.7% | NCI-H322M lung 110% | HOP-62 NSCLC 93.6% | NCI-H460 lung 104% | HOP-92 NSCLC 108% | NCI-H522 lung 92% | 786-0 renal 101% | COLO 205 colon 106%

O=C1C(Cl)=C(Nc2ccccn2)C(=O)c2ccccc21
inactive: NCI-H23 lung 40.5% | NCI-H226 lung 94.1% | NCI-H322M lung 115% | HOP-62 NSCLC 46.9% | NCI-H460 lung 62.6% | HOP-92 NSCLC 102% | NCI-H522 lung 58.3% | 786-0 renal 111% | COLO 205 colon 97.6%

COc1cc(Nc2nc(N[C@H]3CCCC[C@@H]3N)nc3cc[nH]c(=O)c23)cc(OC)c1
inactive: NCI-H23 lung 30.2% | HOP-62 NSCLC 47.6% | NCI-H460 lung 27.6% | 786-0 renal 40.4% | COLO 205 colon 18.8%
active: NCI-H226 lung -13.5% | NCI-H322M lung 9.42% | HOP-92 NSCLC -10.1% | NCI-H522 lung -9.29%

CC(C)C(C(=O)NCCN1CCOCC1)N1C(=O)/C(=C/c2ccc(Br)cc2)SC1=S (stereo unspecified)
inactive: NCI-H23 lung 98.4% | NCI-H226 lung 107% | NCI-H322M lung 100% | HOP-62 NSCLC 104% | NCI-H460 lung 101% | HOP-92 NSCLC 104% | NCI-H522 lung 95.9% | A549/ATCC NSCLC 102% | COLO 205 colon 111%

Cc1nc2c3c(ncn2n1)Oc1c(c(=O)[nH]c2ccccc12)C3c1ccc(Cl)cc1 (stereo unspecified)
inactive: NCI-H23 lung 103% | NCI-H226 lung 98% | NCI-H322M lung 100% | HOP-62 NSCLC 87.3% | NCI-H460 lung 101% | HOP-92 NSCLC 74.2% | NCI-H522 lung 87.6% | A549/ATCC NSCLC 97.4% | COLO 205 colon 107%

CC(C)(C)OC(=O)NCCc1ccc(N=C=S)cc1
inactive: NCI-H23 lung 81.4% | NCI-H226 lung 99.1% | NCI-H322M lung 86.9% | HOP-62 NSCLC 70.1% | NCI-H460 lung 82.2% | HOP-92 NSCLC 39.4% | NCI-H522 lung 16.1% | 786-0 renal 80% | COLO 205 colon 72.4%

O=C(NNC(=S)Nc1ccccc1)c1cc2ccc1CCc1ccc(cc1)CC2
inactive: NCI-H23 lung 74.8% | NCI-H226 lung 78.9% | NCI-H322M lung 77.7% | HOP-62 NSCLC 64.7% | NCI-H460 lung 36.9% | HOP-92 NSCLC 48.8% | NCI-H522 lung 76% | A549/ATCC NSCLC 59.2% | COLO 205 colon 77%

Cc1ccc2ccccc2c1C[n+]1ccccc1
inactive: NCI-H23 lung 86.5% | NCI-H226 lung 99.3% | NCI-H322M lung 109% | HOP-62 NSCLC 84.8% | NCI-H460 lung 114% | HOP-92 NSCLC 79.3% | NCI-H522 lung 100% | 786-0 renal 102% | COLO 205 colon 112%

S=c1[nH]nc(-c2cc3ccc2CCc2ccc(cc2)CC3)n1-c1ccccc1
inactive: NCI-H23 lung 98% | NCI-H226 lung 107% | NCI-H322M lung 96.4% | HOP-62 NSCLC 106% | NCI-H460 lung 99.6% | HOP-92 NSCLC 98.4% | NCI-H522 lung 87.3% | A549/ATCC NSCLC 93.1% | COLO 205 colon 106%

CCOC(=O)c1c(NS(=O)(=O)c2ccc(C)cc2)sc2c1CCC1(C2)OCCO1
inactive: NCI-H23 lung 94.2% | NCI-H226 lung 85.8% | NCI-H322M lung 99.8% | HOP-62 NSCLC 90.7% | NCI-H460 lung 100% | HOP-92 NSCLC 77.1% | NCI-H522 lung 79.6% | 786-0 renal 99.3% | COLO 205 colon 115%

O=S(=O)(NCCNc1nccc(-c2c(-c3cccc(O)c3)nc3sccn23)n1)c1ccc(F)cc1
inactive: NCI-H23 lung 87% | NCI-H226 lung 91.8% | NCI-H322M lung 90.4% | HOP-62 NSCLC 103% | NCI-H460 lung 67.3% | HOP-92 NSCLC 92.8% | NCI-H522 lung 64.4% | 786-0 renal 77% | COLO 205 colon 37.6%

COc1ccc(Nc2nc(N)nc3c2CCN(Cc2ccc(OC)cc2OC)C3=O)cc1
active: HOP-92 NSCLC 7.69%
inactive: NCI-H23 lung 73.1% | NCI-H226 lung 88% | NCI-H322M lung 71.1% | HOP-62 NSCLC 63.2% | NCI-H460 lung 67.8% | NCI-H522 lung 89.3% | 786-0 renal 72.1% | COLO 205 colon 110%

COc1ccc(Nc2[nH]n3c(=O)cc(-c4ccccc4)nc3c2C(=O)Nc2ccc(C)cc2)c(OC)c1
inactive: NCI-H23 lung 88.7% | NCI-H226 lung 87.4% | NCI-H322M lung 81.5% | HOP-62 NSCLC 80.3% | NCI-H460 lung 111% | HOP-92 NSCLC 68.9% | NCI-H522 lung 78.2% | 786-0 renal 92.7% | COLO 205 colon 98%
